Test results: PubChem BioAssay AID1159580 (chemical genetic matrix, 2015)
Where “and” joins values, the source holds several entries; their conditions need not be identical. Identical values can stand only once. About 2,000 (36%) of roughly 5,500 compounds were called active. Another 18% or so got no clear call; they are omitted. No stated cut-off is given here; in the data, active means normalized growth mostly below about 0.91 (no sharp cut-off); inconclusive means no clear call, values can overlap the other calls; inactive means mostly above about 0.92. The list shows a part of the results.

Experiment: chemical genetic growth profiling, strain panel (AID 1159580);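 further: tested at 20 µM; growth read once vehicle control cultures reached saturation at 30 °C; 1 = growth at the plate median or of vehicle wells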
Conditions: S. cerevisiae deletion strains, growth OD

Measured: normalized growth

COc1cccc2c1cc([N+](=O)[O-])c1c(C(=O)O)cc3c(c12)OCO3
inactive: locus YAL021C, strain ccr4, stronger effect = lower value 1.01 | locus YAL026C, strain drs2, stronger effect = lower value 1.02 | locus YAL030W, strain snc1, stronger effect = lower value 1.02 | locus YBL061C, strain skt5, stronger effect = lower value 1.02 | locus YBR009C, strain hhf1, stronger effect = lower value 1.03 | locus YBR021W, strain FUR4, stronger effect = lower value 0.991 | locus YBR023C, strain chs3, stronger effect = lower value 1.02 | locus YBR171W, strain sec66, stronger effect = lower value 1.05 | locus YBR229C, strain ROT2, stronger effect = lower value 1.01 | locus YBR231C, strain swc5, stronger effect = lower value 1.03 | locus YBR279W, strain paf1, stronger effect = lower value 1.02 | locus YCL011C, strain gbp2, stronger effect = lower value 1.03 | locus YCL016C, strain dcc1, stronger effect = lower value 1.02 | locus YCL029C, strain bik1, stronger effect = lower value 1.02 | locus YCL061C, strain MRC1, stronger effect = lower value 1.02 | locus YCL069W, strain vba3, stronger effect = lower value 1.02 | locus YCR088W, strain abp1, stronger effect = lower value 1.02 | locus YDL005C, strain med2, stronger effect = lower value 1.04 | locus YDL035C, strain GPR1, stronger effect = lower value 1.01 | locus YDL040C, strain nat1, stronger effect = lower value 1 | locus YDL074C, strain BRE1, stronger effect = lower value 1.04 | locus YDL101C, strain DUN1, stronger effect = lower value 1.03 | locus YDL134C, strain PPH21, stronger effect = lower value 1.01 | locus YDL185W, strain tfp1, stronger effect = lower value 1 | locus YDL192W, strain arf1, stronger effect = lower value 1.04 | locus YDR001C, strain nth1, stronger effect = lower value 1.02 | locus YDR069C, strain doa4, stronger effect = lower value 1.02 | locus YDR101C, strain arx1, stronger effect = lower value 1.03 | locus YDR137W, strain rgp1, stronger effect = lower value 1.03 | locus YDR150W, strain NUM1, stronger effect = lower value 1.02 | locus YDR159W, strain sac3, stronger effect = lower value 1.04 | locus YDR162C, strain NBP2, stronger effect = lower value 1.03 | locus YDR195W, strain ref2 1 | locus YDR297W, strain sur2, stronger effect = lower value 1.03 | locus YDR318W, strain mcm21, stronger effect = lower value 1.02 | locus YDR334W, strain swr1, stronger effect = lower value 1.02 | locus YDR335W, strain msn5, stronger effect = lower value 1.02 | locus YDR388W, stronger effect = lower value 1.02 | locus YDR392W, strain spt3, stronger effect = lower value 0.971 | locus YDR502C, strain sam2, stronger effect = lower value 1.01 | locus YEL003W, strain gim4, stronger effect = lower value 1.03 | locus YEL037C, strain rad23, stronger effect = lower value 1.02 | locus YEL061C, strain CIN8 (second series), stronger effect = lower value 1.02 | locus YEL061C, strain CIN8, stronger effect = lower value 1.01 | locus YER015W, strain faa2, stronger effect = lower value 1.02 | locus YER016W, strain bim1, stronger effect = lower value 1.02 | locus YER110C, stronger effect = lower value 1.01 | locus YER111C, strain swi4, stronger effect = lower value 1.03 | locus YER155C, strain BEM2 (second series), stronger effect = lower value 1.03 | locus YER155C, strain BEM2, stronger effect = lower value 1.01 | locus YER167W, strain BCK2, stronger effect = lower value 0.999 | locus YFR010W, strain ubp6, stronger effect = lower value 1.02 | locus YGL078C, strain dbp3, stronger effect = lower value 0.997 | locus YGL086W, strain mad1, stronger effect = lower value 1.03 | locus YGL167C, strain pmr1, stronger effect = lower value 1.04 | locus YGL173C, strain kem1, stronger effect = lower value 1.04 | locus YGL227W, strain vid30, stronger effect = lower value 1.02 | locus YGL240W, strain doc1, stronger effect = lower value 1.03 | locus YGL248W, strain PDE1, stronger effect = lower value 1.01 | locus YGL253W, strain hxk2, stronger effect = lower value 1.01 | locus YGR135W, strain pre9, stronger effect = lower value 0.994 | locus YGR229C, strain SMI1, stronger effect = lower value 1.02 | locus YGR252W, strain gcn5, stronger effect = lower value 0.906 | locus YHR013C, strain ard1, stronger effect = lower value 1.02 | locus YHR027C, strain rpn1, stronger effect = lower value 1.02 | locus YHR030C, strain SLT2, stronger effect = lower value 1.01 and 0.92 | locus YHR079C, strain IRE1 (second series), stronger effect = lower value 1.01 | locus YHR079C, strain IRE1, stronger effect = lower value 0.914 | locus YHR094C, strain hxt1, stronger effect = lower value 1.02 | locus YHR129C, strain ARP1, stronger effect = lower value 1.01 | locus YHR142W, strain chs7, stronger effect = lower value 1.01 | locus YHR200W, strain rpn10, stronger effect = lower value 1.02 | locus YIL066C, strain RNR3, stronger effect = lower value 1.02 | locus YIL073C, strain SPO22, stronger effect = lower value 1.03 | locus YIL125W, strain kgd1, stronger effect = lower value 0.995 | locus YIR030C, strain dcg1, stronger effect = lower value 1.02 | locus YJL092W, strain hpr5, stronger effect = lower value 1.02 | locus YJL095W, strain BCK1 (second series), stronger effect = lower value 1.01 | locus YJL095W, strain BCK1, stronger effect = lower value 1.04 and 0.987 | locus YJL115W, strain asf1, stronger effect = lower value 1.02 | locus YJL129C, strain trk1, stronger effect = lower value 1.03 | locus YJL134W, strain LCB3, stronger effect = lower value 1.02 | locus YJL154C, strain vps35, stronger effect = lower value 1.02 | locus YJL164C, strain tpk1, stronger effect = lower value 0.991 | locus YJL166W, strain qcr8, stronger effect = lower value 1.02 | locus YJL168C, strain set2, stronger effect = lower value 1.01 | locus YJL187C, strain SWE1 (second series), stronger effect = lower value 1.03 | locus YJL187C, strain SWE1, stronger effect = lower value 1.02 | locus YJR043C, strain POL32, stronger effect = lower value 1.01
